Source: PubChem BioAssay AID493168 (National Center for Advancing Translational Sciences (NCATS), 2011)
Results filed as inconclusive are left out. A call without a number means that no potency is given here. Active and inactive are the calls of the source. Calls come from the whole dose curve; as a rule, active = well fitted inhibition curve with a large enough effect; inconclusive = small, poorly fitted or top-dose-only effect, or effect the other way; inactive = flat fitted curve, though single readings scatter.

Each molecule was assayed against Ubiquitin carboxyl-terminal hydrolase 2 (Homo sapiens) (UniProt O75604) (assay: Confirmation Assay for Inhibitors of Ubiquitin-specific Protease USP2a Using CHOP2 as the Reporter). Conditions: USP2 core, Ub-CHOP2 coupled reporter fluorescence; series mostly up to 38.3 µM.
Sequence of Ubiquitin carboxyl-terminal hydrolase 2 (Homo sapiens) (O75604 whole entry, looked up): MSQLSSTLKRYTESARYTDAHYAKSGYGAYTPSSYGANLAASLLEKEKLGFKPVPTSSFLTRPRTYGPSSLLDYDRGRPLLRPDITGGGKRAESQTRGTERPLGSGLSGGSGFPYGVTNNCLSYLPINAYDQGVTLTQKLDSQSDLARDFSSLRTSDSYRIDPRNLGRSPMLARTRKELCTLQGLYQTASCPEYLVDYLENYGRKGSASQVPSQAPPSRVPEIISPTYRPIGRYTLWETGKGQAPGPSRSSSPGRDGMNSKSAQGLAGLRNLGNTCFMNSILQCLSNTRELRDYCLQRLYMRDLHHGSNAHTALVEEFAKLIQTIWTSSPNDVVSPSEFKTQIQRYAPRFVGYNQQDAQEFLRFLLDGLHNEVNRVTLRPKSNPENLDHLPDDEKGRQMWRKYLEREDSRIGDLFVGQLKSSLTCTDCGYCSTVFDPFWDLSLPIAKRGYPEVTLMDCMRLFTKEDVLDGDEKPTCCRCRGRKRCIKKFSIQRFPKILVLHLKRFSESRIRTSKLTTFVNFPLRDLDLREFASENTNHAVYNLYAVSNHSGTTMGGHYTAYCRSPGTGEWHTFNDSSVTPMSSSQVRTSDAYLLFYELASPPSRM
Outline: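 Ub-CHOP2 cleavage coupled to reporter activation was read by fluorescence after 60 min at RT, with 25 nM final Ub-CHOP2 and substrate. Enzyme (10 nM final USP2 core) first sat 30 min with compound; data were normalized to NEM and fitted to concentration-response curves.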
Note: nearly all actives have a fitted effect of over 55% in size.

Row | Structure (SMILES) | Potency
1 | O=C(c1ccc(CS(=O)(=O)c2ccc(Br)cc2)o1)N1CCCC1 | inactive
2 | CNc1cccccc1=S | inactive
3 | S=c1[nH]nc(-c2cc(-c3ccco3)[nH]n2)n1-c1cccc2ccccc12 | inactive
4 | CC1CCCC(N2CCN(C(=O)c3cccc(F)c3)CC2)C1 (configuration not stated) | inactive
5 | O=C1CC(c2ccc(Cl)cc2)SC(N(c2ccccc2)c2ccccc2)=N1 (configuration not stated) | inactive
6 | CCOC(=O)N1CCN(C(=O)CN(c2cccc(C)c2)S(=O)(=O)c2ccccc2)CC1 | inactive
7 | O=C(Cc1ccc(S(=O)(=O)N2CCOCC2)s1)NCCC(c1ccccc1)c1ccccc1 | inactive
8 | COc1ccc(OC)c(Nc2ccc(Nc3cc(OC)ccc3OC)nn2)c1 | inactive
9 | CCCCCCCC/C=C\CCCCCCCC(=O)NCCc1ccc(O)c(O)c1 | inactive
10 | C=CCn1c(Br)nc2c1c(=O)n(C)c(=O)n2C | inactive
11 | O=C(CCc1nc(-c2ccccc2F)no1)NC1CCCCCC1 | inactive
12 | NC(=O)CC(NC(=O)Cc1ccc(Br)cc1)c1ccc(N2CCC(Cc3ccccc3)CC2)c([N+](=O)[O-])c1 (configuration not stated) | inactive
13 | Cc1cc(C(=O)NCc2ccco2)on1 | inactive
14 | OCCN(Cc1ccccc1)c1ncnc2sccc12 | inactive
15 | CC(C)c1ccc(CCNC(=O)c2ccc([N+](=O)[O-])cc2)cc1 | inactive
16 | C=CCn1c(NCc2cc(C)ccc2O)nc2ccccc21 | inactive
17 | COc1ccc(OCC(=O)NCCNC(=O)c2cccnc2)cc1 | inactive
18 | COc1ccc(CC(NC(C)=O)C(=O)NC2CCN(c3nc(C)cc(C)c3C#N)CC2)c(OC)c1 (configuration not stated) | inactive
19 | COc1ccccc1N1CCN(c2cc(C)nc3nc(C)nn23)CC1 | inactive
20 | O/N=C/c1ccccc1OCc1ccccc1F | inactive
21 | COc1ccc(-c2nc(Cn3c(SCc4ccc(F)cc4)nc4ccncc43)c(C)o2)cc1OC | inactive
22 | NS(=O)(=O)c1ccc(NC(=O)CN2CCCCC2)cc1 | inactive
